Activity calls are given as the source filed them. The calls were made as follows: active = hit-call score of the fitted dose curve at least 0.9, where 1 is the maximum; inactive = score below 0.9.
Molecular target: Nuclear factor erythroid 2-related factor 2 (Homo sapiens) (UniProt Q16236)
Assay: ERF_US_NR_hNFE2L2: Eurofins (ERF) Cell Based Nuclear Translocation LeadHunter Assay for human Transcription Factor Keap1-Nrf2 Agonism
Method: ERF_US_NR_hNFE2L2 is a cell-based, single-readout assay that uses extracted gene-proteins in a cell-line assay. Measurements were taken 6 hours after chemical dosing in a 384-well plate. See Keap1-Nrf2 Human Transcription Factor Cell Based Agonist Nuclear Translocation Assay, DiscoverX.ERF_US_NR_hNFE2L2 is an assay component calculated from the ERF_US_NR_hNFE2L2 assay. It is designed to measure protein fragment complementation using a type of binding reporter as detected by chemiluminescence with fluorimetry technology.Data from the assay component ERF_US_NR_hNFE2L2 was analyzed at the assay endpoint, ERF_US_NR_hNFE2L2, in the positive analysis fitting direction relative to DMSO as the negative control and baseline of activity. Using a type of binding reporter, gain-of-signal activity can be used to understand changes in binding as they relate to gene NFE2L2. To generalize the intended target to other relatable targets, this assay endpoint is annotated to the dna binding intended target family, where the subfamily is basic leucine zipper.
Cells were seeded in a total volume of 20 uL into white walled, 384-well microplates and incubated at 37C overnight prior to testing.For agonist determination, cells were incubated with sample to induce response. Intermediate dilution of sample stocks was performed to generate 5X sample in assay buffer. 5 uL of 5X sample was added to cells and incubated at room temperature for 6 hours. Final assay vehicle concentration was 1%. The results are expressed as a percent efficacy relative to the maximum response of the control ligand.

Chain of Nuclear factor erythroid 2-related factor 2 (Homo sapiens) (Q16236 whole entry, looked up): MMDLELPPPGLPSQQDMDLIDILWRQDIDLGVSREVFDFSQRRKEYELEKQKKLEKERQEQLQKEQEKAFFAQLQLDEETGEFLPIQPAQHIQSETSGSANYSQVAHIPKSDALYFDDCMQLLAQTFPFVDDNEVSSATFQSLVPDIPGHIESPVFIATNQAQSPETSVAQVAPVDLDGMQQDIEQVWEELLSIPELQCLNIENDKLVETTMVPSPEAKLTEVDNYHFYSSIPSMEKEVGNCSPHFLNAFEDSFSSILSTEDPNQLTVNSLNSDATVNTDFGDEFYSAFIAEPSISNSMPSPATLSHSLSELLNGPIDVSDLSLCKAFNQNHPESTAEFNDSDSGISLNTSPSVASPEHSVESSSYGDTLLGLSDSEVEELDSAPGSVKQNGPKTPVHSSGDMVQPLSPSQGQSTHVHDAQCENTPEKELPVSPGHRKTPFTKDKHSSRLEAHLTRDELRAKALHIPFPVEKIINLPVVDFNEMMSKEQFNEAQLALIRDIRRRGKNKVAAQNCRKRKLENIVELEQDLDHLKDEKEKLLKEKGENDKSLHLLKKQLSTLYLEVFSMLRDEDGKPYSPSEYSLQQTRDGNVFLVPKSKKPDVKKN

Compound | AC50 | outcome
OCCC(F)(F)C(F)(F)C(F)(F)C(F)(F)C(F)(F)C(F)(F)C(F)(F)C(F)(F)F | 1.94 µM (active) | –
O=C(O)C(F)(F)C(F)(F)C(F)(F)C(F)(F)C(F)(F)C(F)(F)C(F)(F)C(F)(F)Cl | – | inactive
O=C(O)C(F)(F)C(F)(F)C(F)(F)F | – | inactive
O=C(O)CCC(F)(F)C(F)(F)C(F)(F)C(F)(F)C(F)(F)F | – | inactive

— PubChem BioAssay AID2284363 (EPA ToxCast)
